# Measurements: PubChem BioAssay (NCATS)
# Inconclusive results are not listed. Where a call stands in place of a potency, no number is given. A number with no mark means an inactive call. Active and inactive are the calls of the source. Unless noted, the call rests on the fitted dose curve; in most records, active means well fitted curve in the direction sought with a large enough effect; inconclusive means small, poorly fitted or top-dose-only effect, or another doubt; inactive means no such curve, though single readings can be large; an effect the other way counts as inactive or inconclusive.
# Experiments:
# [1] = NCATS anti-infectives library activity on HEK293 viability as a counter-qHTS vs the C. elegans viability qHTS (AID 1745854);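 further: HEK293 cells exposed to compounds for 24 hr before the viability read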
# Method in brief: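 HEK293 cells (1,500/well) exposed 24 hr at 37C to 1:5 titrations, up to 41.7 uM final; counter-screen to a C. elegans viability qHTS. Viability by CellTiter-Glo luminescence after 10 min at room temperature; digitonin as control.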
# [2] = target: Glutathione peroxidase 1 (Homo sapiens) (UniProt P07203); assay: Primary qHTS Assay for Inhibitors of Recombinant Selenoprotein Glutathione Peroxidase 1 (GPX1) (AID 1845191); further: nearly all actives have a fitted effect of over 65% in size
# Method in brief: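 Recombinant GPX1 (10 nM final) was preincubated with compound for 30 min at room temperature, then reacted with 1 mM GSH, 0.5 mM CHP, 0.5 mM NADPH and 100 nM glutathione reductase; NADPH fluorescence (340/450 nm) was read at 0 and 15 min.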
# [3] = target: Phospholipid hydroperoxide glutathione peroxidase GPX4 (Homo sapiens) (UniProt P36969); assay: Primary qHTS Assay for Inhibitors of Recombinant Selenoprotein Glutathione Peroxidase 4 (GPX4) (AID 1845192); further: nearly all actives have a fitted effect of over 65% in size; further: potency means the concentration at half of the fitted maximal effect
# Method in brief: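 GR-coupled readout: 100 nM GR, 1 mM GSH, 0.5 mM NADPH; NADPH fluorescence (ex 340/em 450 nm) read at t=0 and after 15 min RT. GPX4 200 nM, preincubated 30 min with compound; substrate 0.5 mM CHP.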
# [4] = target: ATP-dependent 6-phosphofructokinase (Trypanosoma brucei brucei) (UniProt O15648); assay: qHTS Assay to Find Inhibitors of T. brucei phosphofructokinase: hit validation (AID 492961);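 further: luminescence reports ADP formed as PFK phosphorylates fructose-6-phosphate with ATP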
# Method in brief: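 Reaction: 0.1 M triethanolamine pH 8.0, 5 mM MgCl2, F6P 0.5 mM, ATP 0.1 mM, PFK 1.25 nM, 45 min RT. Read-out: ADP-Glo luminescence. Analysis: concentration-response fits, classed by r2 and efficacy.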
# [5] = target: Luciferin 4-monooxygenase (Photinus pyralis) (UniProt P08659); assay: Biochemical firefly luciferase enzyme assay for NPC (AID 624030);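 further: purified P. pyralis luciferase at 10 nM with luciferin and ATP substrate; nearly all actives have a fitted effect of over 70% in size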
# Method in brief: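 Counter-screen for direct inhibition of the luciferase enzyme by approved-drug library compounds, run at 10 nM enzyme in 50 mM Tris acetate (final). Luminescence was read within 5 min of enzyme-buffer addition and normalized to PTC124 versus DMSO (0%).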
# [6] = S16 Schwann cell PMP22 intronic element firefly luciferase assay (AID 624032); further: nearly all actives have a fitted effect of over 30% in size
# Method in brief: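 Rat S16 Schwann cells stably carrying a PMP22 intronic element-driven Fluc reporter were seeded overnight, then exposed to compounds for 24 h at 37 °C. Luminescence was normalized to PTC124 (positive control) and DMSO (0% activity).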
# [7] = S16 Schwann cell PMP22 intronic element beta-lactamase assay (AID 624044; calls by dose curve; further: nearly all actives have a fitted effect of over 15% in size)
# Method in brief: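 Rat S16 Schwann cells with beta-Lac driven by a PMP22 intronic element, compound-treated 24 h at 37 °C. LiveBLAzer FRET B/G read: 460 nm normalized to potassium clavulanate vs DMSO; 535 nm FRET as viability; concentration-effect curves classified.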
# [8] = qHTS profiling for inhibitors of Plasmodium falciparum proliferation (AID 504749); further: nearly all actives have a fitted effect of over 60% in size; further: potency means the concentration at half of the fitted maximal effect; details: P. falciparum in erythrocytes, SYBR Green DNA, 72 h, at 28.7 µM (top of the series)
# Method in brief: (§1)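 Parasite proliferation within erythrocytes, 72 h exposure. Endpoint: SYBR Green I fluorescence after overnight lysis at room temperature. Controls: 0.29 uM artemisinin, DMSO.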
# 3D7 = assay: as above; details: P. falciparum in erythrocytes, SYBR Green DNA, 72 h; series mostly up to 28.7 µM
# Method in brief: as §1
# 7G8 = assay: as above; details: P. falciparum in erythrocytes, SYBR Green DNA, 72 h; series mostly up to 28.7 µM
# Method in brief: as §1
# AA1029 = assay: as above; details: P. falciparum in erythrocytes, SYBR Green DNA, 72 h; series mostly up to 28.7 µM
# Method in brief: as §1
# AS120 = assay: as above; details: P. falciparum in erythrocytes, SYBR Green DNA, 72 h; series mostly up to 28.7 µM
# Method in brief: as §1
# ATS189 = assay: as above; details: P. falciparum in erythrocytes, SYBR Green DNA, 72 h; series mostly up to 28.7 µM
# Method in brief: as §1
# ATS95 = assay: as above; details: P. falciparum in erythrocytes, SYBR Green DNA, 72 h; series mostly up to 28.7 µM
# Method in brief: as §1
# C2A = assay: as above; details: P. falciparum in erythrocytes, SYBR Green DNA, 72 h; series mostly up to 28.7 µM
# Method in brief: as §1
# CP185 = assay: as above; details: P. falciparum in erythrocytes, SYBR Green DNA, 72 h; series mostly up to 28.7 µM
# Method in brief: as §1
# CP191 = assay: as above; details: P. falciparum in erythrocytes, SYBR Green DNA, 72 h; series mostly up to 28.7 µM
# Method in brief: as §1
# CP192 = assay: as above; details: P. falciparum in erythrocytes, SYBR Green DNA, 72 h; series mostly up to 28.7 µM
# Method in brief: as §1
# CP194 = assay: as above; details: P. falciparum in erythrocytes, SYBR Green DNA, 72 h; series mostly up to 28.7 µM
# Method in brief: as §1
# CP201 = assay: as above; details: P. falciparum in erythrocytes, SYBR Green DNA, 72 h; series mostly up to 28.7 µM
# Method in brief: as §1
# CP215 = assay: as above; details: P. falciparum in erythrocytes, SYBR Green DNA, 72 h; series mostly up to 28.7 µM
# Method in brief: as §1
# CP217 = assay: as above; details: P. falciparum in erythrocytes, SYBR Green DNA, 72 h; series mostly up to 28.7 µM
# Method in brief: as §1
# CP237 = assay: as above; details: P. falciparum in erythrocytes, SYBR Green DNA, 72 h; series mostly up to 28.7 µM
# Method in brief: as §1
# CP238 = assay: as above; details: P. falciparum in erythrocytes, SYBR Green DNA, 72 h; series mostly up to 28.7 µM
# Method in brief: as §1
# CP247 = assay: as above; details: P. falciparum in erythrocytes, SYBR Green DNA, 72 h; series mostly up to 28.7 µM
# Method in brief: as §1
# CP250 = assay: as above; details: P. falciparum in erythrocytes, SYBR Green DNA, 72 h; series mostly up to 28.7 µM
# Method in brief: as §1
# CP252 = assay: as above; details: P. falciparum in erythrocytes, SYBR Green DNA, 72 h; series mostly up to 28.7 µM
# Method in brief: as §1
# CP256 = assay: as above; details: P. falciparum in erythrocytes, SYBR Green DNA, 72 h; series mostly up to 28.7 µM
# Method in brief: as §1
# CP260 = assay: as above; details: P. falciparum in erythrocytes, SYBR Green DNA, 72 h; series mostly up to 28.7 µM
# Method in brief: as §1
# CP262 = assay: as above; details: P. falciparum in erythrocytes, SYBR Green DNA, 72 h; series mostly up to 28.7 µM
# Method in brief: as §1
# CP265 = assay: as above; details: P. falciparum in erythrocytes, SYBR Green DNA, 72 h; series mostly up to 28.7 µM
# Method in brief: as §1
# CP266 = assay: as above; details: P. falciparum in erythrocytes, SYBR Green DNA, 72 h; series mostly up to 28.7 µM
# Method in brief: as §1
# CP269 = assay: as above; details: P. falciparum in erythrocytes, SYBR Green DNA, 72 h; series mostly up to 28.7 µM
# Method in brief: as §1
# CP297 = assay: as above; details: P. falciparum in erythrocytes, SYBR Green DNA, 72 h; series mostly up to 28.7 µM
# Method in brief: as §1
# CP315 = assay: as above; details: P. falciparum in erythrocytes, SYBR Green DNA, 72 h; series mostly up to 28.7 µM
# Method in brief: as §1
# CP329 = assay: as above; details: P. falciparum in erythrocytes, SYBR Green DNA, 72 h; series mostly up to 28.7 µM
# Method in brief: as §1
# DFO2036 = assay: as above; details: P. falciparum in erythrocytes, SYBR Green DNA, 72 h; series mostly up to 28.7 µM
# Method in brief: as §1
# DIV17 = assay: as above; details: P. falciparum in erythrocytes, SYBR Green DNA, 72 h; series mostly up to 28.7 µM
# Method in brief: as §1
# Dd2 = assay: as above; details: P. falciparum in erythrocytes, SYBR Green DNA, 72 h; series mostly up to 28.7 µM
# Method in brief: as §1
# ECU = assay: as above; details: P. falciparum in erythrocytes, SYBR Green DNA, 72 h; series mostly up to 28.7 µM
# Method in brief: as §1
# FAB9 = assay: as above; details: P. falciparum in erythrocytes, SYBR Green DNA, 72 h; series mostly up to 28.7 µM
# Method in brief: as §1
# GB4 = assay: as above; details: P. falciparum in erythrocytes, SYBR Green DNA, 72 h; series mostly up to 28.7 µM
# Method in brief: as §1
# HB3 = assay: as above; details: P. falciparum in erythrocytes, SYBR Green DNA, 72 h; series mostly up to 28.7 µM
# Method in brief: as §1
# JCK = assay: as above; details: P. falciparum in erythrocytes, SYBR Green DNA, 72 h; series mostly up to 28.7 µM
# Method in brief: as §1
# N140 = assay: as above; details: P. falciparum in erythrocytes, SYBR Green DNA, 72 h; series mostly up to 28.7 µM
# Method in brief: as §1
# PAD = assay: as above; details: P. falciparum in erythrocytes, SYBR Green DNA, 72 h; series mostly up to 28.7 µM
# Method in brief: as §1
# PC15 = assay: as above; details: P. falciparum in erythrocytes, SYBR Green DNA, 72 h; series mostly up to 28.7 µM
# Method in brief: as §1
# PC26 = assay: as above; details: P. falciparum in erythrocytes, SYBR Green DNA, 72 h; series mostly up to 28.7 µM
# Method in brief: as §1
# PC49 = assay: as above; details: P. falciparum in erythrocytes, SYBR Green DNA, 72 h; series mostly up to 28.7 µM
# Method in brief: as §1
# SC27B = assay: as above; details: P. falciparum in erythrocytes, SYBR Green DNA, 72 h; series mostly up to 28.7 µM
# Method in brief: as §1
# TAB109 = assay: as above; details: P. falciparum in erythrocytes, SYBR Green DNA, 72 h; series mostly up to 28.7 µM
# Method in brief: as §1
# TAB113 = assay: as above; details: P. falciparum in erythrocytes, SYBR Green DNA, 72 h; series mostly up to 28.7 µM
# Method in brief: as §1
# TAB165 = assay: as above; details: P. falciparum in erythrocytes, SYBR Green DNA, 72 h; series mostly up to 28.7 µM
# Method in brief: as §1
# Phospholipid hydroperoxide glutathione peroxidase GPX4 (Homo sapiens), sequence (P36969 whole entry, looked up): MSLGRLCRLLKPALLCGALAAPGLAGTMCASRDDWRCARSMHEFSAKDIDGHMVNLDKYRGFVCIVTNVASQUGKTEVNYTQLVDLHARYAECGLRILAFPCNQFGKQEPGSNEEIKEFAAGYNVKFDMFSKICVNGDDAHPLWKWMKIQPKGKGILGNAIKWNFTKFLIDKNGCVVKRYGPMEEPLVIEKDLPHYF
# Glutathione peroxidase 1 (Homo sapiens), sequence (P07203 whole entry, looked up): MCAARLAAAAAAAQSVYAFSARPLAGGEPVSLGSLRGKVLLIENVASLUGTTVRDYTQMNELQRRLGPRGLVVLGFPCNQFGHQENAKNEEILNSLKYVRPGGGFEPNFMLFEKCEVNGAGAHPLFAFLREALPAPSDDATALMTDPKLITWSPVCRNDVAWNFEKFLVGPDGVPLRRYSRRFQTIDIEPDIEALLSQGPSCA
# Luciferin 4-monooxygenase (Photinus pyralis), sequence (P08659 whole entry, looked up): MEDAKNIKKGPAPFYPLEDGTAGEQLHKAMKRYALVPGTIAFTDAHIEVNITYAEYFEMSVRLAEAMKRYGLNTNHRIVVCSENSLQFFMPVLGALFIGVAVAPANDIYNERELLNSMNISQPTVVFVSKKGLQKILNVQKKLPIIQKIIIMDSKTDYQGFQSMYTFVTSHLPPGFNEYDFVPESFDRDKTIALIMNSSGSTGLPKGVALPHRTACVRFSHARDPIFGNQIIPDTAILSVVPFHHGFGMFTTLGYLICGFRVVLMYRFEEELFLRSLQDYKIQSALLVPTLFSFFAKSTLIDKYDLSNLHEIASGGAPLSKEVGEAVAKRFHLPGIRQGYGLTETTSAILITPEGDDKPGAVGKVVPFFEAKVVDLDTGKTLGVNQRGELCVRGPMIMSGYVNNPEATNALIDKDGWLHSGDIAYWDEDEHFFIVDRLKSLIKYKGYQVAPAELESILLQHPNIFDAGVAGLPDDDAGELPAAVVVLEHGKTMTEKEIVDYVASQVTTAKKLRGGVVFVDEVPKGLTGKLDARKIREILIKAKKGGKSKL
# ATP-dependent 6-phosphofructokinase (Trypanosoma brucei brucei), sequence (O15648 whole entry, looked up): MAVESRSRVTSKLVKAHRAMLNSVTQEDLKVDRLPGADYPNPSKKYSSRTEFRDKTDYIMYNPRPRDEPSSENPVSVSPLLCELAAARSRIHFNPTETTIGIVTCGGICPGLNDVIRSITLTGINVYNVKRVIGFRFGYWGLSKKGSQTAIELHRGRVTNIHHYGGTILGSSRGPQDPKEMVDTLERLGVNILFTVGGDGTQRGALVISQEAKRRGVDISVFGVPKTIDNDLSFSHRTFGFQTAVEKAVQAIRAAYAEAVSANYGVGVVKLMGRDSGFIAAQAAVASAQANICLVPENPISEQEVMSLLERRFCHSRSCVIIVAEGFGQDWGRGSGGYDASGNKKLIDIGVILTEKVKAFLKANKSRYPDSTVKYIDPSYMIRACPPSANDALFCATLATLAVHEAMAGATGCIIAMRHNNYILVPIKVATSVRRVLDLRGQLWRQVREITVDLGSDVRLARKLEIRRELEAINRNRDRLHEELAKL
compound,measurement,setting,value
NC(=O)[C@@H]1CC[C@@H]2CN1C(=O)N2OS(=O)(=O)O,Potency,[1],inactive
same,Potency,[2],inactive
same,Potency,[3],inactive
COC(=O)N[C@H](C(=O)N1CC2(CC2)C[C@H]1c1ncc(-c2ccc3c(c2)C(F)(F)c2cc(-c4ccc5nc([C@@H]6[C@H]7CC[C@H](C7)N6C(=O)[C@@H](NC(=O)OC)C(C)C)[nH]c5c4)ccc2-3)[nH]1)C(C)C,Potency,[1],inactive
same,Potency,[2],inactive
same,Potency,[3],3.55 µM (active)
COC(=O)N[C@H](C(=O)N1CCC[C@H]1c1ncc(-c2ccc3c(c2)O[C@@H](c2ccccc2)n2c-3cc3cc(-c4cnc([C@@H]5CCCN5C(=O)[C@@H](NC(=O)OC)C(C)C)[nH]4)ccc32)[nH]1)C(C)C,Potency,[1],inactive
same,Potency,[3],6.31 µM (active)
CC(C)CN(C[C@@H](O)[C@H](Cc1ccccc1)NC(=O)O[C@H]1CCOC1)S(=O)(=O)c1ccc(N)cc1,outcome,[4],inactive
same,Potency,[5],inactive
same,Potency,[6],inactive
same,Potency,[7],inactive
same,Potency,[1],inactive
same,Potency,[2],inactive
same,Potency,[3],inactive
same,"activity, negative = inhibition",[8]; parasite line A,-4.85%
same,"activity, negative = inhibition",[8]; parasite line B,-24.9%
same,Potency,3D7,inactive
same,Potency,7G8,10 µM (active)
same,Potency,AA1029,inactive
same,Potency,AS120,inactive
same,Potency,ATS189,inactive
same,Potency,ATS95,inactive
same,Potency,C2A,inactive
same,Potency,CP185,inactive
same,Potency,CP191,inactive
same,Potency,CP192,inactive
same,Potency,CP194,inactive
same,Potency,CP201,inactive
same,Potency,CP215,inactive
same,Potency,CP217,inactive
same,Potency,CP237,inactive
same,Potency,CP238,inactive
same,Potency,CP247,inactive
same,Potency,CP250,inactive
same,Potency,CP252,inactive
same,Potency,CP256,inactive
same,Potency,CP260,inactive
same,Potency,CP262,inactive
same,Potency,CP265,inactive
same,Potency,CP266,inactive
same,Potency,CP269,inactive
same,Potency,CP297,inactive
same,Potency,CP315,inactive
same,Potency,CP329,inactive
same,Potency,DFO2036,inactive
same,Potency,DIV17,inactive
same,Potency,Dd2,inactive
same,Potency,ECU,inactive
same,Potency,FAB9,inactive
same,Potency,GB4,inactive
same,Potency,HB3,inactive
same,Potency,JCK,inactive
same,Potency,N140,inactive
same,Potency,PAD,inactive
same,Potency,PC15,inactive
same,Potency,PC26,inactive
same,Potency,PC49,inactive
same,Potency,SC27B,inactive
same,Potency,TAB109,inactive
same,Potency,TAB113,inactive
same,Potency,TAB165,inactive
